# From PubChem BioAssay
# The list is not random: actives were taken first. Their share in the collection is about 3.5%.
# FBW7 activator: activators of human E3 ligase FBW7 | Q969H0 | AlphaScreen FBW7–phospho-cyclin E peptide binding, activator screen | normalized activity (activation), % at 26.1 µM | 650,000 tested, 0.13% active | AID 1259310; in the data active means normalized activity above about 1.9%;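 further: purified mutant Fbw7 with reduced substrate affinity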
# Target sequence (Q969H0 whole entry, looked up): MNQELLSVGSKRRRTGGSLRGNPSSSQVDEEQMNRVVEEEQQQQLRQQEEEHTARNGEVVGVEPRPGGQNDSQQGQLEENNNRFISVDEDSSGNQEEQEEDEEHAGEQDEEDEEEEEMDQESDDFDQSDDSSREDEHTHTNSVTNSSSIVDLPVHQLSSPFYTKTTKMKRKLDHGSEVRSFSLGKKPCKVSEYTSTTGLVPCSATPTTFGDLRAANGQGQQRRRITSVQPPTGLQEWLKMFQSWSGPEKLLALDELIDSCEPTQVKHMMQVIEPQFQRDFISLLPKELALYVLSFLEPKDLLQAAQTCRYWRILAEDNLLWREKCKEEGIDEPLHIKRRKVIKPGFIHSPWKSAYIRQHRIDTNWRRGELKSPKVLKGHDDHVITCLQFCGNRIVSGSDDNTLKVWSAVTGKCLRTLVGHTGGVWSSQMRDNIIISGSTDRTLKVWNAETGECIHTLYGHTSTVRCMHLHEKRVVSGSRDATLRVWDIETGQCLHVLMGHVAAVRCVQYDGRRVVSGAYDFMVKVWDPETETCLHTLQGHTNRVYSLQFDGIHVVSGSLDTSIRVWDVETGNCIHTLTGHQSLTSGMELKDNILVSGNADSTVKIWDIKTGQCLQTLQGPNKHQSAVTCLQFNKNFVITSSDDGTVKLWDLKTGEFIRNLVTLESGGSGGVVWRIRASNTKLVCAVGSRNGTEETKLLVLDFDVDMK
# MITF primary: inhibitors of human MITF; O75030; AlphaScreen MITF homodimerization, bead proximity signal; 650,000 tested, 0.91% active; inhibition, % at 2.6 µM; in the data active means inhibition above about 50%;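 further: 0% = vehicle wells with protein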
# GPR151 ag: activators of human GPR151. Q8TDV0. PathHunter beta-arrestin GPR151 cells, luminescence. activation, % at 11.2 µM. 650,000 tested, 1% active. AID 1508602; in the data active means activation above about 4.9%;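 further: 0% = median of compound wells and 100% = cells with positive control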
# TEAD-YAP inh: TEAD-YAP interaction inhibition; 640,000 tested, 1.4% active; HEK-TIYL cells, TEAD-Gal4/YAP UAS-luciferase luminescence; inhibition, % at 9.12 µM; in the data active means inhibition above about 32%;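 further: 0% = median of test compound wells and 100% = reference inhibitor wells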
# GPR151 conf act: human GPR151 activation, confirmation screen. AID 1508609. shares compounds with GPR151 ag. GPR151 PathHunter beta-arrestin cells, luminescence, 90 min; % of EA-reagent control over plate median. activation, % at 11.2 µM. 6,700 tested, under 10 active;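 active means mean percent activation across replicates above the confirmation screen cutoff of 4.91%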
# GPR119 ag: GPR119 activation, counter-screen for GPR151 activators; shares compounds with GPR151 ag; GPR119 PathHunter beta-arrestin cells, luminescence, 90 min; 0 = compound-well median, 100 = enzyme-acceptor control; activation, % at 11.2 µM; 6,700 tested, 0.3% active; AID 1508611;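 active means mean percent activation in the counterscreen above 29.09%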;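 further: counterscreen on off-target GPR119 to flag nonselective hits from the GPR151 activator screen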
# Numbers without * were called inactive; / = no result shown.
SMILES,FBW7 activator,MITF primary,GPR151 ag,TEAD-YAP inh,GPR151 conf act,GPR119 ag
CCN1CCSc2ccc(C(=O)NC3CCN(Cc4ccccc4)CC3)cc21,0.4,16.6,-1.9,0.8,/,/
CC(C)C(=O)N(CC(=O)Nc1sc2c(c1C(N)=O)CCCC2)Cc1ccccc1,-0.1,-1.9,7.1*,5.6,0.3,7.2
Cn1nnnc1SCc1nnc(-c2ccccc2)o1,-0.2,-2.9,0.9,-25.1,/,/
CC(C)C1=NOC(C(=O)N2CCC(CO)(Cc3cccc(C(F)(F)F)c3)CC2)C1 (stereo not given),-0.1,-3.5,5.2*,-6.8,1.2,14.2
COc1cccc(-c2nc(-c3ccc([N+](=O)[O-])cc3)no2)c1,0.1,-0.4,0.0,5.1,/,/
CC(C)Cn1c(CN2CCN(c3ccc(F)cc3)CC2)nc2c1c(=O)n(C)c(=O)n2C,0.0,11.5,10.1*,2.0,0.9,6.5
CCCCCn1c(N2CCCC2)nc2c1c(=O)[nH]c(=O)n2C,0.1,7.1,-0.3,3.9,/,/
COc1ccc(-n2c(O)c(C=NCc3ccc(F)cc3)c(=O)[nH]c2=O)cc1,0.1,18.4,7.1*,5.1,-1.2,-5.4
COC(=O)c1ccc2c(c1)C(=O)/C(=C/c1cccc(OC)c1)O2,-0.1,0.6,0.0,-2.7,/,/
CC(=O)c1ccc(NC(=O)Nc2ccc(S(=O)(=O)N3CCCC3)cc2)cc1,0.2,9.3,-1.0,16.8,/,/
Nc1nc(-c2ccc(Cl)cc2Cl)c(-n2cncn2)s1,0.3,5.7,-0.6,9.1,/,/
CCC1(c2ccc(F)cc2)NC(=O)N(CC(=O)Nc2sc3c(c2C(N)=O)CCC3)C1=O (stereo not given),0.1,5.0,0.2,0.0,/,/
Brc1cccc(CN2CCN(Cc3ccccn3)CC2)c1,-0.1,45.1,-1.3,-3.3,/,/
O=C(Nc1ccc2c(c1)CN(C1CSCCSC1)CC2)c1ccncc1,0.1,-11.2,5.3*,-27.3,0.3,7.0
CN(C)/N=C/c1ccc(OC(=O)c2ccccn2)cc1,-0.3,43.4,-1.6,-4.9,/,/
COc1ccc(-c2nnc(SCC(=O)N3c4ccccc4CC3C)o2)cc1 (stereo not given),0.0,3.8,5.8*,-9.6,1.2,13.4
CCOC(=O)c1c(NC(=O)CSc2nc3ccccc3[nH]2)sc2c1CCCC2,0.2,2.2,6.3*,-24.5,0.4,0.0
O=C(Nc1cccc(F)c1)/C(=C/c1cccnc1)NC(=O)c1cccc(Br)c1,0.7,19.3,-0.2,4.0,/,/
Cn1c(=NC(=O)CN2C(=O)CCC2=O)sc2cc(F)cc(F)c21,0.0,-3.1,1.8,0.8,/,/
COc1ccc(NC(=S)Nc2ccc(S(=O)(=O)N3CCOCC3)cc2)c(OC)c1,-0.1,5.9,5.2*,5.4,0.8,3.6
N#CCCn1cc(/C=N/O)c(-c2ccccc2)n1,0.0,12.9,1.6,0.2,/,/
CCOc1ccc(C(=O)Nc2cc3oc4ccccc4c3cc2OC)cc1,-0.1,12.0,1.2,2.2,/,/
COc1ccc(OC)c(/C=C\c2onc(C)c2[N+](=O)[O-])c1,-0.1,-17.0,8.9*,2.0,-0.5,-8.3
Clc1nc(N2CCOCC2)nc(N(c2ccccc2)c2ccccc2)n1,0.0,17.1,-2.1,6.2,/,/
CCN(CC)C(=O)C1CCCN(c2nc(NCc3cccnc3)c3ncn(-c4ccsc4)c3n2)C1 (stereo not given),-0.4,-4.2,6.6*,37.1*,0.6,-0.9
SMILES,FBW7 activator,MITF primary,GPR151 ag,TEAD-YAP inh,GPR151 conf act,GPR119 ag
CCCCCCCC1=NN2C(=N)/C(=C/c3ccc(N(C)C)cc3)C(=O)N=C2S1,-0.1,17.0,5.7*,-3.0,0.4,11.9
CN(Cc1ccccc1)C(=O)C1CCN(S(=O)(=O)c2ccc3c(c2)OCC(=O)N3)CC1,0.0,-7.7,6.7*,-6.1,-1.3,-6.7
c1ccc(CNc2nc(Nc3ccncc3)nc3c2ncn3-c2ccccc2)cc1,-0.2,-0.6,6.6*,-2.8,-1.5,-14.3
CCOc1c(Cl)cc(C(=O)NC(C)(C)C)cc1Cl,0.1,-5.4,1.5,4.8,/,/
O=C(CCc1nc2cccnc2n1-c1ccccc1)NCc1ccc(F)cc1,-0.2,-9.7,0.4,8.4,/,/
Cc1cc(-c2cncnc2C2CCN(CC(=O)Nc3nc(C)cs3)CC2)on1,0.0,11.4,0.3,17.3,/,/
CC(=O)c1ccc(OCCCN2CCN(C)CC2)cc1,-0.3,36.8,0.0,0.6,/,/
CC(C)N(C(=O)Cn1c(SCC(=O)N2CCCC2)nc2ccccc21)C(C)C,0.1,-0.3,7.9*,-5.4,0.2,5.0
Oc1ccc(CCNc2nc(NC3CCN(Cc4ccccc4)CC3)nc3c2ncn3-c2ccsc2)cc1,-0.1,2.4,5.6*,24.6,0.4,9.2
c1ccc(CNc2nc(Nc3cnccn3)nc3c2ncn3-c2ccsc2)cc1,0.0,-4.2,-0.8,13.6,/,/
CC(C)N(CCNc1nc(Nc2nccc3ccccc23)nc2c1ncn2C1CCCCC1)C(C)C,-0.1,-11.6,-2.2,-3.8,/,/
CC(C)(C)NC(=O)Cn1nnc(-c2ccccc2F)n1,0.2,17.8,0.2,-24.4,/,/
O=C(c1ccc(Cl)cc1)N1CCc2c([nH]c3ccccc23)C1c1ccccc1 (stereo not given),-0.1,2.6,-2.0,10.6,/,/
Cn1ccnc1SCCNC(=O)CC1C(=O)NCCN1CC1CCCCC1 (stereo not given),0.1,15.3,7.6*,9.9,0.1,6.1
CC1=C(C(=O)OCCOc2ccccc2)C(c2cccc([N+](=O)[O-])c2)NC(=O)N1 (stereo not given),0.1,10.4,0.3,9.9,/,/
COc1ccc(CCN2C(=O)CC(Cc3ccc(Br)cc3)C2=O)cc1OC (stereo not given),0.1,-0.3,5.6*,-4.3,-0.7,-6.8
COC(=O)c1ccc(Cl)cc1NC(=O)N(C(C)C)C1CCN(C(C)=O)CC1,-0.2,1.1,7.0*,-8.7,1.8,-0.8
Cc1ncc(CO)c2cc(-c3nnc(Nc4ccccc4F)s3)c(=O)oc12,0.1,-3.3,5.8*,-15.0,-1.7,-14.0
CCCOc1ccc(NC(=O)C2CC(=O)N(CC)C(=Nc3ccc(C)c(C)c3)S2)cc1 (stereo not given),0.1,8.0,7.3*,-3.2,2.7,12.9
CCOC(=O)C1(CC2CCCCO2)CCN(CCCSC)CC1 (stereo not given),0.0,-0.3,6.6*,-2.5,0.4,-9.2
COc1ccc(OC)c(C2CC(=O)N3CN(c4ccccc4)CSC3=C2C#N)c1 (stereo not given),0.0,15.9,5.7*,1.8,0.1,0.4
COc1ccc(NC(=O)N2CCCCCC2)cc1OC,0.2,14.5,5.5*,-2.7,-1.9,-17.8
COCCOC(=O)C1=C(C)NC(SC)=C(C#N)C1c1ccccc1Cl (stereo not given),0.2,-2.0,0.6,10.6,/,/
CCOc1ccc(NC(=O)CNC(=O)C2CCCCC2)cc1,-0.1,5.6,1.7,-1.2,/,/
Cc1nnc(NC(=O)c2ccc(C(C)C)cc2)s1,0.1,-17.3,-1.7,15.8,/,/
CCCn1nnc(NC(=O)c2ccccc2[N+](=O)[O-])n1,0.2,6.2,2.4,-4.1,/,/
CC(=O)N1CCN(C2=NC(=O)/C(=C\c3ccc(O)cc3)S2)CC1,0.1,-3.8,-0.6,7.6,/,/
CCOC(=O)C1CCN(C(=O)/C(=C/c2cccc([N+](=O)[O-])c2)c2ccccc2)CC1,-0.3,11.7,8.7*,-0.9,-0.4,-12.9
O=C(NNc1ncnc2sc3c(c12)CCCC3)c1cc2ccccc2oc1=O,-0.2,-2.1,-0.2,-8.3,/,/
